Assay results as given in ChEMBL document CHEMBL2218924, “A broad activity screen in support of a chemogenomic map for kinase signalling research and drug discovery” (Biochem J, 2013).

Key:
[1] = molecular target: T1, Serine/threonine-protein kinase 17A (Homo sapiens) (UniProt Q9UEE5); settings: at 10 µM
T1 sequence (whole entry): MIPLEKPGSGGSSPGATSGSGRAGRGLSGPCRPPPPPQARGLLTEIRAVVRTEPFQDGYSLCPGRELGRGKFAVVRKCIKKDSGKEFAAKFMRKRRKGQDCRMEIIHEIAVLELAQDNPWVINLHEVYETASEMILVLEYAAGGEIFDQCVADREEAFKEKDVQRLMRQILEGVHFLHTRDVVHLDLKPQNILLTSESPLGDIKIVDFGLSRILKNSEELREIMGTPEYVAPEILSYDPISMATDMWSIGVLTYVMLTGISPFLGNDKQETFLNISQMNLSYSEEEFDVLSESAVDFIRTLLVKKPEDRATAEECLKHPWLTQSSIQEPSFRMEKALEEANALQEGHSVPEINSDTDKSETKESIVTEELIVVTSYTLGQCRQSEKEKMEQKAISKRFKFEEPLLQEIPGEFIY

[2] = molecular target: T2, Dual specificity tyrosine-phosphorylation-regulated kinase 2 (Homo sapiens) (UniProt Q92630); settings: at 1 µM
T2 sequence (whole entry): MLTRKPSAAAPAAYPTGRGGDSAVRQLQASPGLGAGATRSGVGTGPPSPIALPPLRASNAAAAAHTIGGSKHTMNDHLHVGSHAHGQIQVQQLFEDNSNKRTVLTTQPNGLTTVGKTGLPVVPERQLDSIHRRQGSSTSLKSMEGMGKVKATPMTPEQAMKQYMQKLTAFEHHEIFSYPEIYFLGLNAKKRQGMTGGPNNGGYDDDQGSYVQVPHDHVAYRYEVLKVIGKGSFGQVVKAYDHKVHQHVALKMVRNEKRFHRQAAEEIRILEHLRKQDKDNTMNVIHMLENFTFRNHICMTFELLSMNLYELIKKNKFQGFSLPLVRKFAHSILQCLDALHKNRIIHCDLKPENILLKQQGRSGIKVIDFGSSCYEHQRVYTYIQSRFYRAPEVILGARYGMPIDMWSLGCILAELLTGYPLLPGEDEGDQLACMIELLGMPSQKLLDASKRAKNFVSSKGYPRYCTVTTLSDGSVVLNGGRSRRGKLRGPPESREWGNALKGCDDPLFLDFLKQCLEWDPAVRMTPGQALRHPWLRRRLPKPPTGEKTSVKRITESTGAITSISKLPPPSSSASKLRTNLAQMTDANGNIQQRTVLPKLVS

[3] = molecular target: T2, Dual specificity tyrosine-phosphorylation-regulated kinase 2 (Homo sapiens); settings: at 10 µM
[4] = molecular target: T3, Ephrin type-A receptor 1 (Homo sapiens) (UniProt P21709); settings: at 1 µM
T3 sequence (whole entry): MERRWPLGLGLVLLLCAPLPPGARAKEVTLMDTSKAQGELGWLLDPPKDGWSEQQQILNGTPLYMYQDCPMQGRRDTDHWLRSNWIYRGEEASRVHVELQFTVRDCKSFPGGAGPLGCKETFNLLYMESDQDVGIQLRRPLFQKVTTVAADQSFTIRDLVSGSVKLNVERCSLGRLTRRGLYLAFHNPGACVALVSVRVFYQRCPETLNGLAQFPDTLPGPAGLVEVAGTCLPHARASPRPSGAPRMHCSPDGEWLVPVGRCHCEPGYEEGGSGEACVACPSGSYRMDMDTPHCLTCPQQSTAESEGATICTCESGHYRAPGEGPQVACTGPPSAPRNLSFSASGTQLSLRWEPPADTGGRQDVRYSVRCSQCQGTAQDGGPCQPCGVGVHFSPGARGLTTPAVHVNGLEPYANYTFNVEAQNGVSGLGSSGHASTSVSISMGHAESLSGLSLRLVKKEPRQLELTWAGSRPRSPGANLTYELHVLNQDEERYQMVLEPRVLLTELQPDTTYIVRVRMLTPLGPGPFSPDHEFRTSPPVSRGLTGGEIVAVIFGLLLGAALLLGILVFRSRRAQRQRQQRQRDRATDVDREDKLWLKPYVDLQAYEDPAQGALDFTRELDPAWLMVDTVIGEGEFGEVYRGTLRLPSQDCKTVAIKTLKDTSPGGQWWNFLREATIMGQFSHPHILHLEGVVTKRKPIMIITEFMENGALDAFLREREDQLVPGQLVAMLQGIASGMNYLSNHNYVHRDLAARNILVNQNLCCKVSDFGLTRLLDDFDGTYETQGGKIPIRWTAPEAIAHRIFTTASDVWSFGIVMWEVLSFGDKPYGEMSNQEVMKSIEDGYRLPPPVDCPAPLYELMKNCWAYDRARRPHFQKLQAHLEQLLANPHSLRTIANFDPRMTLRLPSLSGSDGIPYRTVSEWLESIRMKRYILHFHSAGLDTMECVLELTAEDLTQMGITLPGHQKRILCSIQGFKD

[5] = molecular target: T3, Ephrin type-A receptor 1 (Homo sapiens); settings: at 10 µM
[6] = molecular target: Ephrin type-A receptor 2 (Homo sapiens) (UniProt P29317); settings: at 1 µM
Chain of Ephrin type-A receptor 2 (Homo sapiens) (P29317 whole entry): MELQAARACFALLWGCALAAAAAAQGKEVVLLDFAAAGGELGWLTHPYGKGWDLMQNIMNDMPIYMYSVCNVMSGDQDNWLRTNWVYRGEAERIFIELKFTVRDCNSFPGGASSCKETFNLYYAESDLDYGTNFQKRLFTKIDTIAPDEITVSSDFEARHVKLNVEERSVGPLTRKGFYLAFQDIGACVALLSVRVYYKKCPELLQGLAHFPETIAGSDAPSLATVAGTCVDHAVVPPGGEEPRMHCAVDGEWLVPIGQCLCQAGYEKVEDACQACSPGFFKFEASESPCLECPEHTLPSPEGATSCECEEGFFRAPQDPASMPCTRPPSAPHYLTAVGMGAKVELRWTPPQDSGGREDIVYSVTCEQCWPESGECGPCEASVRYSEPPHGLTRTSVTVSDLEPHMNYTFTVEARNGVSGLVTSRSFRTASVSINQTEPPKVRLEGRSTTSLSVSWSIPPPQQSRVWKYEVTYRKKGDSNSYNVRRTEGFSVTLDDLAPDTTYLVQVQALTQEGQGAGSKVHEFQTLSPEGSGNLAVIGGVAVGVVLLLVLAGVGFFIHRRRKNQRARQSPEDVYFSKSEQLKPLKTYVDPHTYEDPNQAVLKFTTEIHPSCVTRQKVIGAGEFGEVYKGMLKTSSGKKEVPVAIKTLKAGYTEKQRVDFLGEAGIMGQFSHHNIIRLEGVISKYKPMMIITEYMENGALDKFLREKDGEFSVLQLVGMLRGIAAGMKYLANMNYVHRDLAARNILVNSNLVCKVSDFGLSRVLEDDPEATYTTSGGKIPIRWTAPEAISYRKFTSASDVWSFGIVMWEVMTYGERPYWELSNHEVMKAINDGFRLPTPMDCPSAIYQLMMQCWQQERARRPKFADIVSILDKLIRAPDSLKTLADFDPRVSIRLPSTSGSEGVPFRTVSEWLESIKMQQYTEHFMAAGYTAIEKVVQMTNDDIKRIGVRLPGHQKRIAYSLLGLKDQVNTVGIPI

[7] = molecular target: Ephrin type-A receptor 2 (Homo sapiens) (UniProt P29317); settings: at 10 µM
[8] = molecular target: T4, Ephrin type-A receptor 3 (Homo sapiens) (UniProt P29320); settings: at 1 µM
T4 sequence (whole entry): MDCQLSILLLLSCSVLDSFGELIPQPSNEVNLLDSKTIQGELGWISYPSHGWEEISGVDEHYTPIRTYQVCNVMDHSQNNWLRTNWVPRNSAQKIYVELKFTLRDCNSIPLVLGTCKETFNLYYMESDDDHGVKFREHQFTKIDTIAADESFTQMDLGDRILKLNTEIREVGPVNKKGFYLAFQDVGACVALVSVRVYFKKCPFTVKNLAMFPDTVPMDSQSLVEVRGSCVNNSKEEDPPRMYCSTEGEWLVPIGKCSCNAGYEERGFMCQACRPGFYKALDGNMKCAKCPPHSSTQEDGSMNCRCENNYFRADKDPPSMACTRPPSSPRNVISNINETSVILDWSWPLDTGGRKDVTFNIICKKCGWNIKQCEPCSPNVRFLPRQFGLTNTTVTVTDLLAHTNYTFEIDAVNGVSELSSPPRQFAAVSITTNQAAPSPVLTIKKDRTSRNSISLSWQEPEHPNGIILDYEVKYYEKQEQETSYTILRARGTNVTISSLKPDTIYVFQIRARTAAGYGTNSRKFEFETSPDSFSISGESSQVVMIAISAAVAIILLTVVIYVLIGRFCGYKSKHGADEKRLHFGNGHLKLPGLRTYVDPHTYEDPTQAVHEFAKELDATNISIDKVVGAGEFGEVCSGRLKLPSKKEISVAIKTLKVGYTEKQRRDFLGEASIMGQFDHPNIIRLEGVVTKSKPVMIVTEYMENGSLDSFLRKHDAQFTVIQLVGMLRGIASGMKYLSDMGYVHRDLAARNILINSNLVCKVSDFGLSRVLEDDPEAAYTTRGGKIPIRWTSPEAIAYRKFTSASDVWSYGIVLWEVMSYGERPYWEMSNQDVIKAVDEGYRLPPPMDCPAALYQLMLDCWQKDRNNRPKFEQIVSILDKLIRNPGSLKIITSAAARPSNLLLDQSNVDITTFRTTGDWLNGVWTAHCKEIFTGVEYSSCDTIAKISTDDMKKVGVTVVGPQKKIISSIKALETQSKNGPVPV

[9] = molecular target: Epidermal growth factor receptor (Homo sapiens) (UniProt P00533); settings: at 1 µM
Chain of Epidermal growth factor receptor (Homo sapiens) (P00533 whole entry): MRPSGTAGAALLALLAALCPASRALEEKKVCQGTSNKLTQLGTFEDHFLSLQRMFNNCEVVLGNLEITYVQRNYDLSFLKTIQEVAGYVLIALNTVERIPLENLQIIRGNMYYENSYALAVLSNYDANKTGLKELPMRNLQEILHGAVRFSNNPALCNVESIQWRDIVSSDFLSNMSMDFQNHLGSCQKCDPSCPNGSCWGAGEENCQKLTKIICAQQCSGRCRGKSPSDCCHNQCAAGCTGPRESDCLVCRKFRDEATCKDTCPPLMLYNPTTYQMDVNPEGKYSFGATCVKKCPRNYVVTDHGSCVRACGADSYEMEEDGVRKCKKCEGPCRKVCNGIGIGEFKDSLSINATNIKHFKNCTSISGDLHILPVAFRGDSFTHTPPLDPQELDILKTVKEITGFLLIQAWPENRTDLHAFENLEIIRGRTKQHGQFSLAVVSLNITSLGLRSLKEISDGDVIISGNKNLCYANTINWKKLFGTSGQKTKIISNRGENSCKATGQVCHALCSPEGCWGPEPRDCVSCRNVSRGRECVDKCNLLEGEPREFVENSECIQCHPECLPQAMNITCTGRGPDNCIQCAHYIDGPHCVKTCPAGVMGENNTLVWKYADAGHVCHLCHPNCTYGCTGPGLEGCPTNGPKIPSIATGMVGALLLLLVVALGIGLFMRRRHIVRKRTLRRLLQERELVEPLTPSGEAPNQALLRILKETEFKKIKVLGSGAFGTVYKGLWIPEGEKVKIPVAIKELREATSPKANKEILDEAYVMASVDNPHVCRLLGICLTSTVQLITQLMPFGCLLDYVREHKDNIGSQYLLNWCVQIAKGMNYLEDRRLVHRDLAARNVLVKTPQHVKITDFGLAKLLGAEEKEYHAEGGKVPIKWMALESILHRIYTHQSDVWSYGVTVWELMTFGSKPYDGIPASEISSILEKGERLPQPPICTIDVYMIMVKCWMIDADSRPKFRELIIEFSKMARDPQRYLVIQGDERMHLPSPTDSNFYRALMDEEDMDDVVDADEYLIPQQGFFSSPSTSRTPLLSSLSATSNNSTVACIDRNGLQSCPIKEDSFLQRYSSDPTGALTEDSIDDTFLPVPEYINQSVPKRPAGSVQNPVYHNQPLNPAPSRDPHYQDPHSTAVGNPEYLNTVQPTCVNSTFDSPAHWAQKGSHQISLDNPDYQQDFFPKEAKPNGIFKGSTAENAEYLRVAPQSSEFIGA

[10] = molecular target: Epidermal growth factor receptor (Homo sapiens) (UniProt P00533); settings: at 10 µM

Row | Structure (SMILES) | residual activity [1] [%] | residual activity [2] [%] | residual activity [3] [%] | residual activity [4] [%] | residual activity [5] [%] | residual activity [6] [%] | residual activity [7] [%] | residual activity [8] [%] | residual activity [9] [%] | residual activity [10] [%]
1 | O=C1Nc2ccc(Cl)cc2/C1=C/c1cc(Cl)c(O)c(Cl)c1 | 17 | 83 | 70 | 84 | 87 | 99 | 76 | 91 | – | –
2 | CSc1nc(-c2ccc(F)cc2)c(-c2ccnc(NC(C)c3ccccc3)c2)[nH]1 (configuration not stated) | 72 | – | 86 | 101 | 78 | 87 | – | – | – | –
3 | CC(C)(C)n1nc(Cc2cccc3ccccc23)c2c(N)ncnc21 | 103 | 109 | 99 | 7 | -1 | 33 | 1 | 63 | – | –
4 | NC(=O)c1cccc(-c2cc(Nc3ccc(OC(F)(F)F)cc3)ncn2)c1 | 145 | – | 91 | – | 96 | – | – | – | – | –
5 | Oc1cccc(-c2nc(N3CCOCC3)c3oc4ncccc4c3n2)c1 | 86 | 94 | 98 | 91 | – | – | – | – | 119 | 119
6 | O=C(Nc1ccc(Cl)cc1)c1ccccc1NCc1ccncc1 | 99 | – | – | – | – | – | – | – | – | –
7 | O=C(O)/C=C/c1cc(Br)c(Br)c(Br)c1Br | 39 | 92 | 38 | 104 | 91 | – | – | 101 | – | –
8 | CCCCc1c(-c2ccc(O)cc2)[nH]c2nccnc12 | 44 | 85 | 34 | 29 | 47 | 82 | 60 | 72 | – | –
9 | O=c1cc(N2CCOCC2)oc2c1ccc1ccccc12 | 71 | 97 | 65 | 91 | 87 | – | 95 | 92 | – | –
10 | Fc1ccc(-c2nc3n(c2-c2ccncc2)CCS3)cc1 | 91 | – | 91 | – | – | 99 | 87 | – | – | –
11 | Nc1n[nH]c2nc3ccccc3nc12 | 50 | 92 | 41 | 87 | 83 | – | – | 98 | – | –
